The campaign covered roughly 1,400 compounds. About 50 (4%) were called active.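 Rule for the calls: active = fitted curve reaches 30% CPE protection at or below the top valid dose, with every test run called active; inconclusive = test runs disagree, some active and some not; inactive = every test run inactive, including effects in the wrong direction.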 The list is a sample of the results. Entries that show only a call come without a potency. Potency and affinity values are given separately.

The test in a line: antiviral rescue of DENV2-infected BHK-21 cells – cell-based, ATP luminescence, cherry-pick, dose response (AID 687031). The note with it: BHK-21 DENV2 CPE protection, 5 d; series mostly up to 19.5 µM.
With `CO[C@@H]1CN(C)C(=O)c2ccc(NC(=O)Nc3cc(F)ccc3F)cc2OC[C@@H](C)N(C(=O)c2ccccn2)C[C@H]1C`, the result was inactive.
In the case of `CC1=C(C(=O)N(C)C)CC(CC(=O)NC2CCCCC2)C(=O)N1Cc1ccc(C(C)(C)C)cc1` (stereo not drawn), the molecule was called inactive.
As for `CN(CC(=O)Nc1cccc(F)c1)C(=O)c1ccccc1CCc1ccccc1`, the entry is “inactive”; as for `C[C@H](CO)N1C[C@H](C)[C@@H](CN(C)C(=O)C2CC2)Oc2cc(C#Cc3ccccc3)ccc2S1(=O)=O`, “inactive”; as for `Cc1cc(OCc2cc(C(=O)N(C)C(C)c3ccccn3)no2)cc(C)c1Cl` (stereo not drawn), “inactive”.
As for `COc1cc(C)ccc1OCc1cc(C(=O)NCCN2CCCC(O)C2)no1` (stereo not drawn), the entry is “inactive”; as for `Cc1c(C(=O)N2CCCC2)oc2ccc(Br)cc12`, “inactive”; as for `C[C@@H]1CN([C@H](C)CO)C(=O)Cc2cc(NC(=O)CCCCCC(=O)Nc3ccccc3N)ccc2O[C@@H]1CN(C)Cc1ccc(C(F)(F)F)cc1`, “inactive”.
As for `Cc1ccc(S(=O)(=O)NC(=O)C2(C)CCN2C(=O)Cc2cccs2)cc1` (stereo not drawn), the entry is “inactive”.
For `C[C@H](NC(=O)c1ncn(Cc2ccccc2)c1C(=O)N[C@@H](C)c1ccccc1)c1ccccc1`, the molecule was classed as inactive.
As for `C[C@H](CO)N1C[C@H](C)[C@H](CN(C)C(=O)Nc2ccc(C(F)(F)F)cc2)OCCCC[C@H](C)Oc2ccc(NS(=O)(=O)c3ccc(F)cc3)cc2C1=O`, the entry is “inactive”; as for `O=S(=O)(c1ccc(F)cc1)N1CC[C@@H]2[C@H]1c1cc(-c3ccc(F)cc3)ccc1N[C@@H]2CO`, “inactive”.
With `CCC(=O)N1CC[C@@H]2[C@H](CO)Nc3ccc(-c4cccc(C#N)c4)cc3[C@@H]21` the entry was “inactive”; with `COc1cccc(C(O)c2nc(-c3cc(F)cc(F)c3)cs2)c1` (stereo not drawn), “inactive”; with `CC(NC(=O)CCc1ccccc1)c1ccc2c(c1)OCO2` (stereo not drawn), “inactive”.
With `CC(CNC(=O)Cn1ccc(NC(=O)OCc2ccccc2)nc1=O)c1ccccc1` (stereo not drawn) the entry was “inactive”; with `CCCCCCN1CCN(C2CN(Cc3ccc(F)cc3)S(=O)(=O)C2)CC1` (stereo not drawn), “inactive”; with `O=C(c1cnccn1)N1CC[C@@H]2[C@@H](CO)Nc3ccc(-c4ccccc4F)cc3[C@@H]21`, “inactive”.
With `Nc1c(-c2ccccc2)nc2ncccn12`, the call was inactive.
As for `CCCc1cc(=O)oc2c(C)c(OCC(=O)N3C[C@H]4C[C@@H](C3)c3cccc(=O)n3C4)ccc12`, the entry is “inactive”.
With `CCOc1ccc(/C=N/NC(=O)c2ccccc2O)cc1CN1CC2CC(C1)c1cccc(=O)n1C2` (stereo not drawn), the call was inactive.
With `COc1ccc(NS(=O)(=O)c2cccs2)cn1` the entry was “inactive”; with `COc1cccc(OC)c1Nc1nc(C)nc2c1nnn2Cc1ccccc1Cl`, “inactive”.

These data come from PubChem BioAssay AID687031 (Broad Institute, 2013).
